Source: PubChem
Compounds with a hit are over-represented: about 5.3% of the library has one in this group of screens.
TDP1 block: qHTS Assay for Inhibitors of Tyrosyl-DNA Phosphodiesterase (TDP1); Potency, µM (series often up to 130 µM), without a hit: top-dose activity change, negative = inhibition, actives largely listed as inhibitors; AID 485290, 2010; Tyrosyl-DNA phosphodiesterase 1 (Homo sapiens), Q9NUW8; 0.28% of 350,000 active; recombinant TDP1, AlphaScreen DNA substrate cleavage; also: potency is read from the fitted curve at half-maximal effect; % is scaled to controls: 0 for no effect and ±100 for the full control effect; nearly all actives have a fitted effect of over 40% in size
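Compounds were preincubated with Tdp1 (1 nM final) for 15 min at room temperature before substrate (15 nM final) started a 5 min reaction; beads (10 ug/ml final) were then added for 10 min before AlphaScreen detection.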
JMJD2A Tudor inh: qHTS Assay for Inhibitors of JMJD2A-Tudor Domain | AlphaScreen JMJD2A-Tudor / H3K4me3 peptide binding | 4.4% of 390,000 active | Potency, µM (titrated, usually from 114 µM), without a hit: top-dose activity change, negative = inhibition, usual class: inhibitors | Lysine-specific demethylase 4A (Homo sapiens), O75164; also: potency is read from the fitted curve at half-maximal effect; % is scaled to controls: 0 for no effect and ±100 for the full control effect; nearly all actives have a fitted effect of over 50% in size
Target sequence (O75164 whole entry, looked up, the tested form may be a part): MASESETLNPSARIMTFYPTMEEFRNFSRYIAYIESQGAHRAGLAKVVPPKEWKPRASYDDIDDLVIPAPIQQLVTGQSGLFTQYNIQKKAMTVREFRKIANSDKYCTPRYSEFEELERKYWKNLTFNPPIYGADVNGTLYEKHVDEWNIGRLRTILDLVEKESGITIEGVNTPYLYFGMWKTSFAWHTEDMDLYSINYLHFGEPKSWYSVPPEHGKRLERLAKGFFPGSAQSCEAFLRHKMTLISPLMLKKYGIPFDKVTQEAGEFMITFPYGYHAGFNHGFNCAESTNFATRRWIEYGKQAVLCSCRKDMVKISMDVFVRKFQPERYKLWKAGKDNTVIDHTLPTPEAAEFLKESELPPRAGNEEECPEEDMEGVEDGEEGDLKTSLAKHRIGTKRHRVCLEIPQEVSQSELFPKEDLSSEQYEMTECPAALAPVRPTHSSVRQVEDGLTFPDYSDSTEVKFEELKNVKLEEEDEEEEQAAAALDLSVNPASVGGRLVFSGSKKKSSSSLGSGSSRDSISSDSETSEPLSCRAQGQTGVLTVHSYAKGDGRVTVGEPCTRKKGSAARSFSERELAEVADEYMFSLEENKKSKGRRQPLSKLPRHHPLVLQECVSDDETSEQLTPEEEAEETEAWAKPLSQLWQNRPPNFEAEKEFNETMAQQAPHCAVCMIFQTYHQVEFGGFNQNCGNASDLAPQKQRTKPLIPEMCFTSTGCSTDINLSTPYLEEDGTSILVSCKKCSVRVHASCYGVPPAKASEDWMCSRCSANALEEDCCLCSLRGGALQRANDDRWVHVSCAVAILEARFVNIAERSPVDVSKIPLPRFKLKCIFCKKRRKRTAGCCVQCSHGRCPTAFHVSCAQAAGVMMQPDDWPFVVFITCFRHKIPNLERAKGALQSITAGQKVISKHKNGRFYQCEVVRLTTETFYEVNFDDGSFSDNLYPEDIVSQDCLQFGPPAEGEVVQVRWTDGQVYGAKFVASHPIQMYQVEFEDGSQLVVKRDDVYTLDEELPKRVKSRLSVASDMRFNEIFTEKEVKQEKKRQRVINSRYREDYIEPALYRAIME
BAZ2B inh: qHTS Assay for Inhibitors of BAZ2B | 4.4% of 360,000 active | Bromodomain adjacent to zinc finger domain protein 2B (Homo sapiens), Q9UIF8 | Potency, µM (series often up to 114 µM), inactives show top-dose activity change, negative = inhibition, hits mostly inhibitors | AlphaScreen BAZ2B-H3K14Ac peptide displacement; also: potency is read from the fitted curve at half-maximal effect; % is scaled to controls: 0 for no effect and ±100 for the full control effect; nearly all actives have a fitted effect of over 60% in size
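Inhibition is scored as reduced AlphaScreen emission. The BAZ2B/b-H3(5-23)K14Ac complex (50 nM each) in PBS pH 7.4, 0.01% Tween-20 meets compound (up to 110 uM) for 30 min at RT before bead addition.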
CtBP-E1A inh: qHTS Assay for Inhibitors of the CtBP/E1A Interaction | CtBP / adenovirus E1A interaction (AlphaScreen) | AlphaScreen GST-E1A/His-CtBP binding, 1536-well; active compounds read low | activity change, % (concentration not given with the values) | 0.49% of 340,000 active; in the data active = activity change below about -65%; inconclusive = mostly about -30% to -63%; also: % is scaled to controls: 0 for no effect and ±100 for the full control effect
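Steps: dispense buffer (Tris pH 8.0, NaCl 300 mM, TCEP 1 mM, BSA, Tween 20); add 5X protein mix (GST-E1A, His-CtBP, 125 nM each); pin 23 nL compound; 2 h at 37 °C, dark; add 5X beads (50 ug/mL); 1 h; read.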
HP1b binding inh: HTS for Inhibitors of HP1-beta Chromodomain Interactions with Methylated Histone Tails. Chromobox protein homolog 1 (Homo sapiens), P83916. Potency, µM (doses to about 114 µM), inactives show at the top dose activity change, negative = inhibition, actives largely listed as inhibitors. AID 540317, 2011. AlphaScreen HP1-beta / biotin-H3K9me3 peptide binding. 0.56% of 390,000 active; also: potency is read from the fitted curve at half-maximal effect; nearly all actives have a fitted effect of over 70% in size
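HP1-beta protein (50 nM final) preincubated 30 min at room temperature with biotinylated H3(1-18)K9me3 peptide (50 nM) in PBS pH 7.4, 0.01% Tween-20, then compound added for 30 min. AlphaScreen streptavidin donor/nickel chelate acceptor beads (10 ug/mL final), 30 min dark, luminescence read.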
Six1-Eya2 blk: qHTS Assay for Inhibitors of the Six1/Eya2 Interaction; AlphaScreen GST-Six1/His-Eya2 binding, biochemical; active compounds read low; activity change, % (no concentration beside the values); 0.56% of 360,000 active; AID 651725, 2012; in the data active = activity change below about -65%; inconclusive = mostly about -30% to -63%; also: % is scaled to controls: 0 for no effect and ±100 for the full control effect
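Homogeneous AlphaScreen proximity assay pairing GST-Six1 with His-tagged Eya2 (added as 5X mix: 250 nM and 500 nM) in 50 mM Tris pH 8.0, 300 mM NaCl, 1 mM TCEP. Glutathione donor and nickel acceptor beads; 1 h, 37 °C, dark.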
The depositor's hits bear a star; u = inconclusive; x = not tested or not shown; [ ] = remark or other dose. Unless noted, calls follow the shape of the dose curve; as a rule, active = well fitted inhibition curve with a large enough effect; inconclusive = small, poorly fitted or top-dose-only effect; inactive = no such curve, though single readings can be large or run the other way.

SMILES | TDP1 block | JMJD2A Tudor inh | BAZ2B inh | CtBP-E1A inh | HP1b binding inh | Six1-Eya2 blk
CCCCOc1ccc(C(=O)NCCc2sc(-c3cccc(F)c3)nc2C)cc1 | -1% | 3% | -1% | x | 39%[57 µM] | x
CC(C)C[C@@H](CN)NC(=O)c1nc[nH]c1C(=O)N[C@@H](CC(=O)O)C(=O)CNC[C@H](C)NC(=O)c1nc[nH]c1C(=O)N[C@@H](CC(=O)O)C(=O)O | x | 89µM* | x | -25 | 89% | -25
Cc1c(C(=O)NCc2cccc(Cl)c2)sc2nc3n(c(=O)c12)CCC3 | 6% | -18% | -30% | x | 31% | x
O=C1C2C(c3ccccc3)CC=CC2C(c2ccc(C(F)(F)F)cc2)N1Cc1ccccc1 (stereo not drawn) | 4% | -21% | x | x | 10% | x
O=C(O)CCCCCn1c(O)c(C=C2N=c3ccccc3=N2)sc1=S | u | -32% | 50µM* | 7 | -2% | -8
O=C(NCc1ccccc1)c1ccc(CNS(=O)(=O)c2ccc(Br)cc2)cc1 | -5% | -12% | x | x | 11% | x
CC(C)c1ccc(NC(=O)C2CCCN(S(=O)(=O)c3ccc4[nH]c(=O)oc4c3)C2)cc1 (stereo not drawn) | 5% | -12% | -11% | x | 32% | x
S=c1[nH]nc(CSc2nc3ccccc3s2)o1 | -6% | 45µM* | u | 0 | 3% | -3
CC(=O)c1ccc(NC(=O)c2noc3c2CSc2ccccc2-3)cc1 | 0% | 8% | 7% | x | 50% | x
Cc1[nH]n(-c2ccccc2)c(=O)c1/C=N/Nc1nncc(-c2ccccc2)n1 | 11% | 3.5µM* | 4.5µM* | -91* | -9% | -91*
COc1ccc(Br)cc1CNC(=O)c1ccc2c(c1)nc1n2CCCCC1 | 3% | -17% | -2% | x | 23%[57 µM] | x
O=C(O)CCCN1C(=O)/C(=C\c2ccc(-c3nc4ccccc4s3)o2)SC1=S | u | -32%[11.4 µM] | 7.9µM* | u | 18µM* | u
CCOc1ccccc1C(=O)NCc1ccc2c(c1)OCO2 | -2% | 13% | -4% | -1 | 40% | -1
CC(C)C1Cc2c(sc3c2c(=O)n(-c2ccccc2)c2n[nH]c(=S)n32)CO1 (stereo not drawn) | 1% | 20µM* | -18% | 2 | 3% | -2
Cc1ccc(/C=C/C(=O)NCC2COc3ccccc3O2)o1 (stereo not drawn) | -1% | 56µM* | u | 1 | u | -3
COc1ccc(-n2c(=O)c3ccc(C(=O)NCc4ccc(C)cc4)cc3n(CC(=O)Nc3cccc(F)c3)c2=O)cc1 | 0% | 2% | x | x | 28% | x
COC1(C)CC2C(CC1OC(=O)c1cc([N+](=O)[O-])cc([N+](=O)[O-])c1)C2(C)C (stereo not drawn) | 9% | 25µM* | 7.1µM* | -18 | u | u
CCn1c(C)cs/c1=N\C(=S)Nc1ccccc1C | 11% | u | 40µM* | -2 | -17% | 0
NC(=O)CSc1nnc(-c2ccccn2)n1Cc1ccco1 | 10% | 0% | -38% | 0 | 17% | 3
Cn1c(SCc2ccccc2)nnc1-c1ccncc1 | 1% | -12% | -11% | -6 | 23% | 5
COc1ccc(C=C2C(=O)c3ccccc3C2=O)cc1O | 5% | u | 10µM* | 3 | u | 4
COCCN1Cc2cccc(C(=O)Nc3ccc(C)c(C)c3)c2C1=O | 4% | -6% | -4% | -79* | 23% | -74*
Cn1c(SCCC#N)nnc1-c1ccc(F)cc1 | 3% | x | x | x | x | x
N#C/C(=N\Nc1ccccc1)C(N)=S | 7% | 22µM* | u | -2 | -21% | -2
Cc1cccc(Cn2c(=O)n(CCC(=O)NCc3ccc4c(c3)OCO4)c(=O)c3sccc32)c1 | 0% | -1% | 5% | x | 44% | x
